# Source: ChEMBL document CHEMBL3433997, “St. Jude Leishmania screening dataset” (2016)
# Columns and labels:
# Format in all cases: functional
# [1] = target: Solute carrier family 2, facilitated glucose transporter member 1 (Homo sapiens) (UniProt P11166); experiment: ST_JUDE_LEISH: Cytotoxicity at 2uM final concentration against transgenic Leishmania Mexicana promastigotes LmGLUT1 that are glucose transport deficient and complemented with the human glucose transporter GLUT1. Activity is measured by DNA content using SYBR green in vitro
# [2] = target: Hexose transporter 1 (Plasmodium falciparum) (UniProt O97467); experiment: ST_JUDE_LEISH: Cytotoxicity at 2uM final concentration against transgenic Leishmania Mexicana promastigotes LmPfHT that are glucose transport deficient and complemented with the Plasmodium falciparum hexose transporter. Activity is measured by DNA content using SYBR green in vitro
# [3] = target: Glucose transporter (Leishmania mexicana) (UniProt O61059); experiment: ST_JUDE_LEISH: Cytotoxicity at 2uM final concentration against transgenic Leishmania Mexicana promastigotes LmGT2 that are glucose transport deficient and complemented with the L. Mexicana glucose transporter 2. Activity is measured by DNA content using SYBR green in vitro
# Solute carrier family 2, facilitated glucose transporter member 1 (Homo sapiens), sequence (P11166 whole entry): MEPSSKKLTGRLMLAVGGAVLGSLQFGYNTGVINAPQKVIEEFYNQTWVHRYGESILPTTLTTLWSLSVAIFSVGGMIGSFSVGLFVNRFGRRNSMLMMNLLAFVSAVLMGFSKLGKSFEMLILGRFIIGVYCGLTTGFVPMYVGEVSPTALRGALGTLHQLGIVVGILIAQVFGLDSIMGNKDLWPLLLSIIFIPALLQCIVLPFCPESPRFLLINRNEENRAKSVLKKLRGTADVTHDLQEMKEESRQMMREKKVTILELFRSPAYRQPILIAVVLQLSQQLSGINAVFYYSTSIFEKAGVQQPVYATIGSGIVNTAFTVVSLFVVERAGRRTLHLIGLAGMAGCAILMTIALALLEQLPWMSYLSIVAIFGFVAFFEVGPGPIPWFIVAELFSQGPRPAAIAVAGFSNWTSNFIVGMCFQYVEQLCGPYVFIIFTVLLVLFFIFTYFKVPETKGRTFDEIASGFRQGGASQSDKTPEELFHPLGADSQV
SMILES,inhibition [1] [%],inhibition [2] [%],inhibition [3] [%]
Cc1ccccc1C1CCN(c2ccc(C(=O)NC3CC3)cn2)CC1,-0.44,1.26,0.57
CC(C)(C(=O)Nc1ccc(C2CCC(NCC3CC3)CC2)c(Cl)c1)c1ccc(C(F)(F)F)cc1 (stereo unspecified),0.29,0.31,-0.91
O=C(NCCCCN1CCC(c2ccc3c(c2OCCOCCO)CCCC3)CC1)c1ccc(-c2ccc(C(F)(F)F)cc2)cc1,0.77,2.47,0.76
COc1cc2nc(N(C)Cc3cc4c(Cl)cccc4s3)nc(N)c2cc1OC,-0.54,-1.7,-3.11
O=C(NCCNc1ccnc(NCc2ccc(F)cc2)n1)c1cc2ccccc2s1,4.76,4.26,-0.4
CN(CCc1ccccn1)c1cccc2c1nc(-c1cccnc1)n2CCNCc1ccccc1,14.8,13.4,11.3
CCCCCCN(C(=O)OCc1ccccc1)C1CCN(C(=O)OC(C)(C)C)CC1C(=O)OCC (stereo unspecified),7.92,6.27,7.27
Cc1cc(NC(=O)Nc2cccc(C#N)c2)c2ccccc2n1,4.37,4.11,3.04
Cc1cc2ccc(-c3cccc(CN)c3)cc2nc1N,0.93,1.15,0.73
O=C(Nc1ccc(-c2nc3ccc(NC(=O)c4ccc(Br)cc4)cc3[nH]2)cc1)c1ccc(Br)cc1,-0.81,-0.68,-2.77
CCCNCc1ccc(-c2ccc(CN(C(=O)c3nn(-c4ccccc4)nc3C)C(C)CN(C)C)cc2)nc1 (stereo unspecified),1.37,0.07,6.31
CC1(C)NC(N)=NC(=N)N1OCCSCCON1C(=N)N=C(N)NC1(C)C,-0.9,0.07,-0.26
